In PubChem BioAssay (EPA / NIEHS) one finds outcome and AC50 data, which are given here for eight molecules.

Assay [1] is described as follows: CCTE_Harrill_HTTr_Viability_MCF7: CCTE's 6-hour Cell Viability Assessment for the High-Throughput Transcriptomics (HTTr) Platform, in MCF-7 cells cultured in DMEM + 10% fetal bovine serum, Harrill Lab (AID 2284010). The gist of the method: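 Read-out is propidium iodide gain of signal by high-content imaging, reflecting membrane integrity loss. Measurements are taken 6 h after dosing, eight concentrations per chemical, with DMSO serving as baseline for bidirectional curve fitting.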

Assay [2] can be described thus: CCTE_Harrill_HTTr_Apoptosis_MCF7: CCTE's 6-hour Apoptosis Assessment for the High-Throughput Transcriptomics (HTTr) Platform, in MCF-7 cells cultured in DMEM + 10% fetal bovine serum, Harrill Lab (AID 2284011). The gist of the method: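 High-content imaging of CellEvent Caspase 3/7 Green signal follows a six-hour exposure, with eight concentrations per chemical. MCF-7 cells grown in DMEM plus 10% fetal bovine serum; activity fitted in both directions against DMSO.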

A short description of assay [3]: CCTE_Shafer_MEA_acute_burst_number: CCTE's Neural Acute Assay for Single-Electrode Bursts, Shafer Lab (AID 2284013). The gist of the method: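 Primary rat cortical neurons on 16-electrode MEA wells, DIV 13 or 15, exposed to compound (0.03-40 uM; ≥3 wells); 40-min recordings at 37 C before and after treatment. Burst count expressed as percent change from baseline, DMSO as negative control.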

A short description of assay [4]: CCTE_Shafer_MEA_acute_burst_duration_mean: CCTE's Neural Acute Assay for Mean Burst Duration, Shafer Lab (AID 2284014).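 Also: hits are decreases in mean burst duration relative to DMSO controls.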 In a few lines: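 Mean burst duration was compared between a 40 min baseline and a 40 min recording in the presence of compound (0.03-40 uM, 37 C), giving percent change per well. Cultures were rat cortical neurons at DIV 13 or 15; wells needed ≥10 active electrodes.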

Assay [5] is described as follows: CCTE_Shafer_MEA_acute_interburst_interval_mean: CCTE's Neural Acute Assay for Mean Interburst Interval, Shafer Lab (AID 2284016).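 Also: percent change of mean interburst interval versus each well's own pre-dose baseline; curves fitted for decrease in interburst interval relative to DMSO.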 In a few lines:
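MEA recording of spontaneous network bursting in primary rat cortical cultures; mean interburst interval was compared before and after a 40-min compound exposure (0.03-40 uM) and expressed as percent change, relative to DMSO.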

Assay [6] is described as follows: CCTE_Shafer_MEA_acute_burst_percentage_mean: CCTE's Neural Acute Assay for Percentage of Spikes in a Burst, Shafer Lab (AID 2284017).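 As to AC50: curve fitted for loss of signal so potency reflects decreased burst percentage.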 The gist of the method:
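Compounds were tested at 0.03-40 uM on primary rat cortical neuron networks grown over microelectrodes, with at least three wells per compound. Spontaneous firing was recorded for 40 min before and 40 min after dosing, and the change in burst percentage was computed per well.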

The nature of assay [7]: CCTE_Shafer_MEA_acute_burst_percentage_std: CCTE's Neural Acute Assay for Standard Deviation of Burst Percentage, Shafer Lab (AID 2284018).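 Also: fitted in the negative direction so actives lower burst percentage SD.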 In a few lines: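 Value is percent change from baseline in the across-electrode SD of spikes-in-bursts percentage, wells with >/= 10 active electrodes. Acute 40-min exposure to 0.03-40 uM on DIV 13 or 15 rat cortical cultures, recorded at 37 C after 40-min baseline.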

Assay [8] can be described thus: CCTE_Shafer_MEA_acute_per_network_burst_spike_number_mean: CCTE's Neural Acute Assay for Average Number of Spikes in a Network Burst, Shafer Lab (AID 2284019). The gist of the method:
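Percent change from baseline in mean spikes per network burst, spikes detected at 8x rms noise. Each compound at 0.03-40 uM in at least three wells of rat cortical cultures, recorded 40 min before and 40 min during exposure.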

A short description of assay [9]: CCTE_Shafer_MEA_acute_per_network_burst_spike_number_std: CCTE's Neural Acute Assay for Standard Deviation of Number of Spikes in a Network Burst, Shafer Lab (AID 2284020).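 Also: fitted for decrease in spike-number SD versus DMSO so actives lower it.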 The gist of the method: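 Endpoint: percent change from 40 min baseline in standard deviation of spikes per network burst, after 40 min compound exposure (0.03-40 uM, 37 C). Cortical rat neurons on MEA at DIV 13 or 15; spikes detected at 8x rms noise, 300-5000 Hz band-pass.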

Assay [10] can be described thus: CCTE_Shafer_MEA_acute_per_network_burst_electrodes_number_mean: CCTE's Neural Acute Assay for Mean Number of Electrodes in a Network Burst, Shafer Lab (AID 2284021).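 Also: curves fitted for decreases only so hits reduce electrodes per burst.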 The gist of the method: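 Percent change from baseline was computed as mean electrode count per network burst, comparing 40 min recordings before and during compound (0.03-40 uM) exposure. Cultures were rat cortical neurons at DIV 13 or 15, recorded on MEAs at 37 C with an adaptive 8x rms threshold.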

A short description of assay [11]: CCTE_Shafer_MEA_acute_network_burst_percentage: CCTE's Neural Acute Assay for Percentage of Network Bursts, Shafer Lab (AID 2284022).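 Also: curves fitted for loss so actives lower network burst percentage.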 In a few lines: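 Network burst percentage (spikes in network bursts divided by total spikes) recorded at 37 C over 40 min baseline and 40 min after compound, 0.03-40 uM, in rat cortical cultures at DIV 13 or 15. Analysed as percent change from baseline versus DMSO.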

Assay [12] in a line: CCTE_Shafer_MEA_acute_cross_correlation_area: CCTE's Neural Acute Assay for Area of Cross Correlation, Shafer Lab (AID 2284024).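 Also: rat primary cortical neuron networks on 48-well MEA at DIV 13 or 15 with 40 min exposure; area under pooled inter-electrode spike cross-correlation near zero lag as percent change from own baseline; curves fitted for loss of cross-correlation area so actives lower synchrony.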 In a few lines:
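Percent change in well-wide cross-correlation area (window around zero lag) between 40 min baseline and 40 min post-compound recordings, 37 C; rat cortical cultures on MEA at DIV 13 or 15, dosed 0.03-40 uM, wells needing >/= 10 active electrodes.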

A short description of assay [13]: CCTE_Shafer_MEA_acute_cross_correlation_HWHM: CCTE's Neural Acute Assay for Cross Correlation at Half Width at Half Maximum, Shafer Lab (AID 2284026).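 Also: percent change per well from pre-dose baseline in spike cross-correlogram half width; hits are a decrease in cross-correlogram half width relative to DMSO.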 In a few lines: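 Per-well percent change in cross-correlogram half width at half maximum, derived from 40-min recordings before and after compound (0.03-40 uM) at 37 C. Cultures were rat cortical neurons, DIV 13 or 15, with adaptive spike detection at 8x rms.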

Assay [14] is described as follows: CCTE_Shafer_MEA_acute_synchrony_index: CCTE's Neural Acute Assay for Synchrony, Shafer Lab (AID 2284027).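 Also: network synchrony index of spontaneous spiking in primary rat cortical neurons on MEAs; fitted for loss of signal so actives lower synchrony relative to DMSO.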 In a few lines:
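Plates equilibrated 20 min at 37 C, baseline recorded 40 min, compound (0.03-40 uM) added, then 40 min more recorded. Cells: primary rat cortical neurons, DIV 13 or 15. Per-well synchrony index change analysed in negative direction against DMSO.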

Assay [15] is described as follows: CCTE_Shafer_MEA_dev_firing_rate_mean: CCTE's Neural Network Formation Assay for Mean Firing Rate, Shafer Lab (AID 2284031).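 As to AC50: curve fitted for loss of firing so AC50 reflects decreased mean firing rate.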 In a few lines: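 Steps: seed rat cortical cells (1.5 x 10^5/well) with laminin on PEI-coated MEA; dose day 0; record DIV 5/7/9/12, full media and compound exchange after DIV 5 and 9 recordings; compute well-mean firing rate AUC.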
Assay [16] in a line: CCTE_Shafer_MEA_dev_per_burst_spike_percent: CCTE's Neural Network Formation Assay for Percent of Spikes in a Burst, Shafer Lab (AID 2284032).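 As to AC50: fitted as a decrease in burst spike percentage below DMSO baseline.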 The gist of the method:
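Value is trapezoidal AUC over recordings on days 5, 7, 9 and 12 of the well-mean fraction of spikes falling in single-electrode bursts; rat cortical cultures exposed continuously from plating, treatment renewed DIV 5 and 9, fitted downward against DMSO.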

A short description of assay [17]: CCTE_Harrill_HTTr_CellCount_MCF7: CCTE's Cell Proliferation Assessment for the High-Throughput Transcriptomics (HTTr) Platform, Harrill Lab (AID 2284012; active = hit-call score of the fitted dose curve at least 0.9, where 1 is the maximum;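 also: cells exposed to compound for six hours; intended direction is loss of nuclei count meaning fewer cells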). The gist of the method:
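Cell count served as viability reporter: loss of Hoechst-stained nuclei, counted by high content imaging, marks decreased growth or survival. Exposure was 6 h in MCF-7 cells across eight concentrations, with DMSO as baseline.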

Assay [18] in a line: CCTE_Deisenroth_AIME_384WELL_CTox_Active: Cytotoxicity Assessment (CTOX) in CCTE's 384-well Estrogen Receptor Transactivation Assay with AIME metabolic competence (metabolism positive), Deisenroth Lab (AID 2284037; active = hit-call score of the fitted dose curve at least 0.9, where 1 is the maximum;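 also: chemicals first conditioned 2 h by alginate-bound induced rat liver S9 before cells; activity means signal loss indicating cell death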). The gist of the method:
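Cytotoxicity in VM7Luc4E2 breast cells, 24 hour, measured as protease-substrate fluorescence loss, after 2-hour metabolic conditioning with induced rat hepatic S9 in alginate microspheres. Concentrations 0.002 - 200 uM, 10 points, bidirectional fitting.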

Where “and” joins values, the source holds several entries; their conditions need not be identical. Identical values can stand only once. Inconclusive results are not listed. Calls of active or inactive are those of the source. The calls were made as follows, unless noted: active = hit-call score of the fitted dose curve at least 0.9, where 1 is the maximum; inactive = score below 0.9.

The term AC50 denotes the concentration at which the activity in the assay is half-maximal. `CC(C)[C@H](C(=O)O[C@H](C#N)c1cccc(Oc2ccccc2)c1)c1ccc(Cl)cc1`: the result in assay [1], in assay [2], in [4], in assay [5], in [7] and in assay [8] was inactive. Also, the call in assay [9] and in [12] was inactive. Further, the AC50 was 0.928 µM (active) in assay [3]; 0.958 µM (active) in assay [6]; 0.0691 µM (active) in [10]; 0.962 µM (active) in [11]; 4.36 µM (active) in assay [13]; 1.01 µM (active) in assay [14]. The AC50 was 3.13 µM (active) in [15] and 5.46 µM (active) in assay [16].
Take `COc1cc(OC)nc(Sc2cccc(Cl)c2C(=O)O)n1`: the outcome in assay [1], in [2], in [3], in assay [4], in [5] and in [6] was inactive. Also, the molecule was called inactive in assay [7], in [8], in assay [9], in assay [10], in [11] and in assay [12]. The result in [13] and in [14] was inactive.
As to `CCOP(=O)(OCC)Oc1cc(C)nc(C(C)C)n1`, the outcome in assay [1], in [2], in assay [17], in assay [15] and in [16] was inactive.
Regarding `CC(Oc1cccc(Cl)c1)C(=O)O` (stereo not given), the result in assay [1], in assay [2], in [15] and in [16] was inactive.
Take `CC(COc1ccc(Oc2ccccc2)cc1)Oc1ccccn1` (stereo not given): the result in [1], in assay [2], in assay [17], in assay [3], in assay [5] and in [8] was inactive. Also, the call in [12] and in [18] was inactive. In addition, the AC50 in assay [4] is 20 µM (active); in [6] it was 10.3 µM (active); in assay [7], 20 µM (active); in [9], 10.1 µM (active); in assay [10], 20 µM (active); in assay [11], 32.7 µM (active). For the same molecule, the concentration at half-maximal activity (AC50) is 8.8 µM (active) in assay [13] and 20 µM (active) in [14].
Regarding `CCCSP(=O)(OCC)SCCC`, the outcome in assay [1], in assay [2], in assay [17] and in [15] was inactive. Moreover, in [16], the AC50 was 50 µM (active) and 50.5 µM (active).
On to `Cc1ccn2nc(S(=O)(=O)Nc3c(F)cccc3F)nc2n1`, for which the result in [1], in assay [2], in assay [3], in assay [4], in assay [5] and in [6] was inactive. For the same molecule, the outcome in assay [7], in assay [8], in assay [9], in assay [10], in assay [11] and in assay [12] was inactive. For the same molecule, the result in assay [13] and in assay [14] was inactive.
`CN1COCN(Cc2cnc(Cl)s2)C1=N[N+](=O)[O-]`: the outcome in assay [1], in assay [2], in assay [3], in assay [4], in assay [5] and in assay [6] was inactive. For the same molecule, the outcome in assay [7], in assay [8], in assay [9], in assay [10], in [11] and in [12] was inactive. Further, the result in [13], in assay [14], in assay [15] and in assay [16] was inactive.
